Experimental data published in PubChem BioAssay.
Active and inactive are the calls of the source.

Experiments:
[1] = tested on: PRMT1 (protein arginine N-methyltransferase 1); assay: PRMT1 binders on small-molecule microarrays, primary screen, biochemical, small-molecule microarray, 635 nm fluorescence (AID 1088); conditions: small-molecule microarray binding, higher = more signal;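 also: binding of Prmt1 protein to compounds spotted on small-molecule microarray slides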
[2] = yeast growth modulation, basal conditions, primary screen, YJM789 clinical isolate, OD600, 24 h (AID 1089);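 also: growth of clinical yeast isolate S. cerevisiae YJM 789 seeded 1000 cells per well; test concentration not given here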; conditions: S. cerevisiae YJM789 growth, higher = more signal, called active from +8 up or from −8 down
[3] = fission yeast growth modulation, primary screen, strain 972, OD600, 24 h, no modulator (AID 1090);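 also: basal condition with compound alone and no growth modifier present; test concentration not given here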; conditions: S. pombe 972 growth, higher = more signal, called active from +8 up or from −8 down
[4] = S. cerevisiae growth modulation with rapamycin, primary screen, strain BY4716, OD600, 96 h (AID 1091); conditions: higher = more signal, called active from +8 up or from −8 down; also: test concentration not given here
[5] = target: Torsin-1A-interacting protein 2 (Homo sapiens) (UniProt Q8NFQ8); assay: LULL1 binders on small-molecule microarray, primary screen, cell lysate, human LULL1 lysate, 635/667 nm fluorescence (AID 1092); conditions: hLULL1 lysate binding, 635 nm fluorescence, higher = more signal;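 also: probe is lysate of COS7 cells overexpressing human LULL1; score merges per-feature 667 nm fluorescence with signal-to-noise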
Chain of Torsin-1A-interacting protein 2 (Homo sapiens) (Q8NFQ8 whole entry, looked up): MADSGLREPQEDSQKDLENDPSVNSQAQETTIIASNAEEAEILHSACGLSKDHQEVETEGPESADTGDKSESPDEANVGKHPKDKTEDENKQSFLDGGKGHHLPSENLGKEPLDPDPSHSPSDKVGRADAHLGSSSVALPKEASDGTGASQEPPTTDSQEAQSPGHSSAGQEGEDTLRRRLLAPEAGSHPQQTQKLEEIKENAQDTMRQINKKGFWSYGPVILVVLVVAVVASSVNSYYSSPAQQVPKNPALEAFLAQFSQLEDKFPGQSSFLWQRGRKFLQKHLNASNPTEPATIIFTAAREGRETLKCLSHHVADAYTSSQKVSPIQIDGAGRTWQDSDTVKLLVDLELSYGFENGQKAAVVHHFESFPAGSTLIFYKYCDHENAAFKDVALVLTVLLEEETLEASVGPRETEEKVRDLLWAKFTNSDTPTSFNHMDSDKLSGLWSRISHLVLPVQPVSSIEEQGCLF

[6] = E. coli growth modulation, two-sided OD650, primary screen, E. coli filamentation project, strain DRC41, 24 h (AID 1093); conditions: OD650, 24 h, higher = more signal, called active from +8 up or from −8 down;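 also: MC1000 strain lacking acrAB efflux and sulA so SOS filamentation is blocked; test concentration not given here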
[7] = small-molecule microarray binders of probe aLefty2, primary screen, biochemical, biotinylated probe, 635/667 nm fluorescence (AID 1094); conditions: higher = more signal;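 also: score merges spot fluorescence near 667 nm with spot signal-to-noise ratio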
[8] = tested on: Noggin (protein binding on small-molecule microarray); assay: Noggin binders on small-molecule microarray, primary screen, biochemical, 635/667 nm fluorescence (AID 1095); conditions: 635 nm fluorescence, higher = more signal;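 also: score merges 667 nm feature fluorescence with signal to noise over triplicate slides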
[9] = target: Neurogenic locus notch homolog protein 3 (Homo sapiens) (UniProt Q9UM47); assay: NOTCH3 binders on small-molecule microarray, primary screen, biochemical, 635/667 nm fluorescence (AID 1096); conditions: NOTCH3 binding, 635 nm fluorescence, higher = more signal
Chain of Neurogenic locus notch homolog protein 3 (Homo sapiens) (Q9UM47 whole entry, looked up): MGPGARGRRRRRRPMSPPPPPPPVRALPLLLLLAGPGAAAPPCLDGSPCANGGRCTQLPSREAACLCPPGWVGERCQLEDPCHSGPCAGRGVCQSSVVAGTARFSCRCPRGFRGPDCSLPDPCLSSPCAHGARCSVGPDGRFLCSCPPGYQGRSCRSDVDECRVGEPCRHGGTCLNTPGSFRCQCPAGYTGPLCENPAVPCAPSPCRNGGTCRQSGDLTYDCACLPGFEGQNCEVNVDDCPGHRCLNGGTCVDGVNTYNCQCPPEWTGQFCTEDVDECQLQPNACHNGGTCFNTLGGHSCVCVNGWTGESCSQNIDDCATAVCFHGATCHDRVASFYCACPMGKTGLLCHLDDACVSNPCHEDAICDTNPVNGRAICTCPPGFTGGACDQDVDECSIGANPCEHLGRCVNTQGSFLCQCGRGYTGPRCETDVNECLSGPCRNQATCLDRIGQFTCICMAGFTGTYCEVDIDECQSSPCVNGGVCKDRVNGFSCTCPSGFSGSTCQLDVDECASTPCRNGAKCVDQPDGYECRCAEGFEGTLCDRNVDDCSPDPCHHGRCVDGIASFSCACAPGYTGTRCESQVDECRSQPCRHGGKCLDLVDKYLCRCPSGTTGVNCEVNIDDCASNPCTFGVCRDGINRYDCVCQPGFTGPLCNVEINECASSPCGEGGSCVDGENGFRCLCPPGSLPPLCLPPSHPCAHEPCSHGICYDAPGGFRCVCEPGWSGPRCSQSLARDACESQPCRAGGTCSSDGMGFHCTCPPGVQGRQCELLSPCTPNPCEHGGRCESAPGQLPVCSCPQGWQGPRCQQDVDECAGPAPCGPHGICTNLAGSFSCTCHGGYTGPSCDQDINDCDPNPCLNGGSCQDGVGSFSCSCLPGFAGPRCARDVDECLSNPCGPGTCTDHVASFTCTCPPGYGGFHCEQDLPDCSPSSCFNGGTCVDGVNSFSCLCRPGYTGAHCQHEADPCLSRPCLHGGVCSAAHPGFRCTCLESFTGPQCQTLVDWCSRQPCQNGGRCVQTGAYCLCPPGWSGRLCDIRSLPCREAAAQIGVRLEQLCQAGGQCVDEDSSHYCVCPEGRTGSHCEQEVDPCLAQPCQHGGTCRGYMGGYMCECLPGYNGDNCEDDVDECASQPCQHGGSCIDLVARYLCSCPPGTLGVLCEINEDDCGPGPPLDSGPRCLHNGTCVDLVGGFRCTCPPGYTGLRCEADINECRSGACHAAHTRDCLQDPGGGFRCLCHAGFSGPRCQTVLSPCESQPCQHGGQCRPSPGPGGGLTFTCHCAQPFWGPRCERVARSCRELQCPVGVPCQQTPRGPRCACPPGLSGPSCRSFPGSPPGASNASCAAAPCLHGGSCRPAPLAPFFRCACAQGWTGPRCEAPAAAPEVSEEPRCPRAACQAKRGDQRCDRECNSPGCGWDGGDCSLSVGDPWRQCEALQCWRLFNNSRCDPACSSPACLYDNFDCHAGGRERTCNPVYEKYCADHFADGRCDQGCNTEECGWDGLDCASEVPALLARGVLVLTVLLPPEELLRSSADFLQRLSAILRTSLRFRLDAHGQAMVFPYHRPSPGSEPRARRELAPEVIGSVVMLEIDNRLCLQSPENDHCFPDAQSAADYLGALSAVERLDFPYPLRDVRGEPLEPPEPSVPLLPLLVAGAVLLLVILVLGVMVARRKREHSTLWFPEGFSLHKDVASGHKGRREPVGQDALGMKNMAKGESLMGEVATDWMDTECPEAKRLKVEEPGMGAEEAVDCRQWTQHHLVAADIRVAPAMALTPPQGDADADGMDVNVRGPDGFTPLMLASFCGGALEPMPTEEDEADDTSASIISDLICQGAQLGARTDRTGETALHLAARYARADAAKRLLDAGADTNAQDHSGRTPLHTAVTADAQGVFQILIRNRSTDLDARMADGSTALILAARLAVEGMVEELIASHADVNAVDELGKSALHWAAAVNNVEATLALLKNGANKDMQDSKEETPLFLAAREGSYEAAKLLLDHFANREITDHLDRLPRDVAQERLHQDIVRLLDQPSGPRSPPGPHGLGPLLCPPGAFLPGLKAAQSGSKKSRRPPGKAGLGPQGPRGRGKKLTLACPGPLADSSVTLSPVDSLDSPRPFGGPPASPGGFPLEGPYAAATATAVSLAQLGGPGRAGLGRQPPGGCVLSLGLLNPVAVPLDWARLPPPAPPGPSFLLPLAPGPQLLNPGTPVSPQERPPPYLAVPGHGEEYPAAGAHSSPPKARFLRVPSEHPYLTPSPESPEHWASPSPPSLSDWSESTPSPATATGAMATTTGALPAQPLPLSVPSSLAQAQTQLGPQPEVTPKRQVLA

[10] = small-molecule microarray binders of probe aEGFR, primary screen, biochemical, biotinylated probe, 635/667 nm fluorescence (AID 1097); conditions: higher = more signal;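 also: probe is a biotinylated anti-EGFR antibody binding compounds printed on slides; score combines fluorescence near 667 nm and signal to noise of each spot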
[11] = tested on: Plasmodium falciparum Sir2 (PF13_0152, Sir2A); assay: pfSir2 binders on small-molecule microarrays, primary screen, biochemical, small-molecule microarray, 635 nm fluorescence (AID 1098); conditions: small-molecule microarray binding, fluorescence 635 nm; higher = more signal;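 also: score merges spot fluorescence intensity with its signal-to-noise ratio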
[12] = small-molecule microarray binders of probe aDKK1, primary screen, biochemical, biotinylated probe, 635/667 nm fluorescence (AID 1099); conditions: higher = more signal;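 also: score merges 667nm spot fluorescence with signal to noise across triplicate slides; reference of the scale not given here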
[13] = small-molecule microarray binders of probe aCHRDL2, primary screen, biochemical, biotinylated probe, 635/667 nm fluorescence (AID 1100); conditions: higher = more signal
[14] = splicing luciferase reporter signal modulators, primary screen, spliceosome inhibition project, cell-based, HEK293, splice +/- reporter (AID 1101); conditions: luminescence, 24 h, higher = more signal, called active from +8 up or from −8 down;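 also: HEK293 cells carrying a splicing-competent luciferase reporter gene; test concentration not given here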
[15] = target: Fibroblast growth factor 10 (Homo sapiens) (UniProt O15520); assay: FGF10 binders on small-molecule microarrays, primary screen, biochemical, small-molecule microarray, 635 nm fluorescence (AID 1102); conditions: FGF10 binding, fluorescence 635 nm, higher = more signal
Chain of Fibroblast growth factor 10 (Homo sapiens) (O15520 whole entry, looked up): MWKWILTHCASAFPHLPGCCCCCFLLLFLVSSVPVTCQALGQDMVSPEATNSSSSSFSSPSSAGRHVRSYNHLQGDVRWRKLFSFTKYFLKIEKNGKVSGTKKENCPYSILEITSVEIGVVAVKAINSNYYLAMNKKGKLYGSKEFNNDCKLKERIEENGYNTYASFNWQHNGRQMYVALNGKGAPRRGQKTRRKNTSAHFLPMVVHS

[16] = tested on: glycogen synthase kinase-3 (GSK3A per assay name; protocol says GSK3B); assay: GSK3 binders on small-molecule microarrays, primary screen, biochemical, small-molecule microarray, 635 nm fluorescence, GSK3A (AID 1103); conditions: small-molecule microarray binding, fluorescence 635 nm; higher = more signal; also: the record names both GSK3A and GSK3B
[17] = target: Epidermal growth factor receptor (Homo sapiens) (UniProt P00533); assay: EGFR binders on small-molecule microarrays, primary screen, biochemical, small-molecule microarray, 635 nm fluorescence (AID 1104); conditions: EGFR binding, higher = more signal;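 also: score merges 667 nm emission intensity with spot signal to noise over triplicate slides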
Chain of Epidermal growth factor receptor (Homo sapiens) (P00533 whole entry, looked up): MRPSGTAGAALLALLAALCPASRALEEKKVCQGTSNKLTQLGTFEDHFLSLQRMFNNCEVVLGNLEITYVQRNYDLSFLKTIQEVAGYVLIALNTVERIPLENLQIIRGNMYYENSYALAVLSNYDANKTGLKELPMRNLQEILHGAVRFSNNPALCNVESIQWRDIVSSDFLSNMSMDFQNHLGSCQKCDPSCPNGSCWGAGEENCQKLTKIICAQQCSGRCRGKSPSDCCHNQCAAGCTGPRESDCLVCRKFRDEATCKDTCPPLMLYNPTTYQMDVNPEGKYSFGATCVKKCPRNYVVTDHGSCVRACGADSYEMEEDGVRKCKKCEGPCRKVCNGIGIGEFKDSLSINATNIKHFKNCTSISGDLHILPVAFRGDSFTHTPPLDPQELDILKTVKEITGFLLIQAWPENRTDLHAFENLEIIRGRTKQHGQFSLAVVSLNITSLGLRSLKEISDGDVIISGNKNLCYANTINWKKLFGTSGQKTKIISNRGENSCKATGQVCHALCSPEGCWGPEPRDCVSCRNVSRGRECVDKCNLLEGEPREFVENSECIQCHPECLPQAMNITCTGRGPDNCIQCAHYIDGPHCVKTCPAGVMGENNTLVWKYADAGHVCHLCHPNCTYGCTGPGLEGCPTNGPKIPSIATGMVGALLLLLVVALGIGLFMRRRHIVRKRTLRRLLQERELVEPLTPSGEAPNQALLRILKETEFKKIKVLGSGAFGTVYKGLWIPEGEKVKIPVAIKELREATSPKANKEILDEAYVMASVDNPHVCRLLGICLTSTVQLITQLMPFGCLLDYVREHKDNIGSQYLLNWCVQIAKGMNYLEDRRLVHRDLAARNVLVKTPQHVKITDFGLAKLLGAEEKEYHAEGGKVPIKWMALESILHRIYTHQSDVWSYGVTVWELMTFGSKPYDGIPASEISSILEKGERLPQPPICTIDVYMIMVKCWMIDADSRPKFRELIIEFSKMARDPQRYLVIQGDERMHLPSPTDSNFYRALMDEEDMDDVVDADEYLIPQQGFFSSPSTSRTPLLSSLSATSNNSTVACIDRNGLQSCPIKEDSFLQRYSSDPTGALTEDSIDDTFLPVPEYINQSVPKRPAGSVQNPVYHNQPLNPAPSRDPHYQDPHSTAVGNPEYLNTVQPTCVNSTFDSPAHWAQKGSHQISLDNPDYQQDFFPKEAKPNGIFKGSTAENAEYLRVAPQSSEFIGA

[18] = target: Follistatin-related protein 3 (Homo sapiens) (UniProt O95633); assay: FSTL3 binders on small-molecule microarrays, primary screen, biochemical, small-molecule microarray, 635 nm fluorescence (AID 1105); conditions: FSTL3 binding, higher = more signal;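 also: score merges emission near 667 nm and signal to noise per printed spot across three slides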
Chain of Follistatin-related protein 3 (Homo sapiens) (O95633 whole entry, looked up): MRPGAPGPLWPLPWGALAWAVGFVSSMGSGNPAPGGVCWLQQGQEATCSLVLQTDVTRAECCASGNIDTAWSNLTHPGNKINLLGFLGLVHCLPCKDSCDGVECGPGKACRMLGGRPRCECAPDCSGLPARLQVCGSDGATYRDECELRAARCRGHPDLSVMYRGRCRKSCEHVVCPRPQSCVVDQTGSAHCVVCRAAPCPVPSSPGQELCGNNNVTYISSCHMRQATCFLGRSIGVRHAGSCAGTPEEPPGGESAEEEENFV

[19] = target: Dickkopf-related protein 1 (Homo sapiens) (UniProt O94907); assay: DKK1 binders on small-molecule microarrays, primary screen, biochemical, small-molecule microarray, 635 nm fluorescence scan (AID 1106); conditions: DKK1 binding, higher = more signal;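 also: score merges emission near 667 nm with signal to noise over three replicate slides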
Chain of Dickkopf-related protein 1 (Homo sapiens) (O94907 whole entry, looked up): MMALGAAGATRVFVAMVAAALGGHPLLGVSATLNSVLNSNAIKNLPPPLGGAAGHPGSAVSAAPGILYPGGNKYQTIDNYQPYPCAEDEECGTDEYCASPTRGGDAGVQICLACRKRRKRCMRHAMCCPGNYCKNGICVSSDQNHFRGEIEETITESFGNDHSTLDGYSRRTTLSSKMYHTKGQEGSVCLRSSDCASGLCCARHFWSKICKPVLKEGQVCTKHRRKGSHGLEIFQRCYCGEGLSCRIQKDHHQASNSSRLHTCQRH

[20] = tested on: Inhibin beta A chain (activin A); assay: INHBA (activin A) binders on microarrays, primary screen, biochemical, small-molecule microarray, 635 nm fluorescence scan (AID 1107); conditions: small-molecule microarray binding, higher = more signal;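 also: mouse activin A protein probed at 4.33 µg/mL on printed slides; score merges bound-protein fluorescence near 667 nm with spot signal-to-noise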

Structure (SMILES) | composite z-score [1] | z-score [2] | z-score [3] | z-score [4] | composite z-score [5] | z-score [6] | composite z-score [7] | composite z-score [8] | composite z-score [9] | composite z-score [10] | composite z-score [11] | composite z-score [12] | composite z-score [13] | z-score [14] | composite z-score [15] | composite z-score [16] | composite z-score [17] | composite z-score [18] | composite z-score [19] | composite z-score [20]
CC(c1ccccc1)C(O)C1C=CC2C(=O)N(Cc3ccccc3)C(=O)C2N1n1cnnc1 (stereo not given) | 0.418 | -1.04 (inactive) | -0.0262 (inactive) | 0.496 (inactive) | 1.6 | -1.27 (inactive) | 0.0524 | 0.483 | 0.728 | 0.08 | 0.424 | 0.492 | 0.675 | -0.605 (inactive) | 0.691 | 0.29 | 0.153 | 0.369 | -0.174 | 0.813
C=CCN1Cc2ccccc2C[C@@]2(COC(c3ccc(OCCCO)cc3)=N2)C1=O | 1.5 | -0.915 (inactive) | -4.77 (inactive) | 0.817 (inactive) | 2.3 | 1.42 (inactive) | 0.247 | 0.34 | 0.454 | 0.052 | 1.03 | 1.02 | 1.15 | -1.13 (inactive) | 0.489 | 0.597 | 0.437 | 0.68 | 0.644 | 1.59
CC(C)[Si]1(C(C)C)O[C@@H](c2ccccc2)c2cc(-c3ccc(-c4ccc(Cl)c(Cl)c4)o3)nc(CCc3ccccc3)c21 | 0.324 | 0.149 (inactive) | -2.2 (inactive) | 3.08 (inactive) | 0.883 | -0.823 (inactive) | -0.126 | -1.37 | -1.78 | -0.248 | -0.708 | 0.147 | 0.731 | 0.428 (inactive) | -0.707 | -0.345 | -0.844 | -1.54 | -1.25 | 0.949
CCCCN1CC=CC23O[C@@H]4/C=C\CCCOC(=O)C4[C@H]2C(=O)N(C(C)CO)[C@@H]3C1=O (stereo not given in full) | -0.376 | -0.0849 (inactive) | -0.958 (inactive) | -0.417 (inactive) | -0.0431 | 0.315 (inactive) | -0.282 | 0.16 | -0.0087 | -0.233 | 1.62 | -0.292 | -0.305 | -0.577 (inactive) | -0.319 | -0.969 | -0.154 | -0.43 | 0.326 | 0.788
COCCOC(=O)N1C(=O)[C@@]2(c3cc(C#CCC(C(=O)OC)C(=O)OC)ccc31)[C@H](c1ccc(OCCO)cc1)N1[C@H](c3ccccc3)[C@H](c3ccccc3)OC(=O)[C@H]1[C@@H]2C(=O)NC[C@H](O)c1ccccc1 | 1.53 | 2.11 (inactive) | 1.7 (inactive) | 7.38 (inactive) | 3.51 | 0.0053 (inactive) | -0.426 | 1.46 | 1.08 | -0.0389 | 1.52 | -0.405 | -0.189 | 0.0782 (inactive) | 1.5 | 1.3 | 0.586 | 1.29 | 0.356 | 0.094
[N-]=[N+]=NCc1ccccc1C[C@]1(C(=O)NCc2ccccc2)COC(c2ccc(OCCCO)cc2)=N1 | 1.01 | 1.67 (inactive) | 0.816 (inactive) | 36 (active) | 3.12 | 1.21 (inactive) | -0.0438 | 0.0869 | -0.146 | -0.0828 | 0.518 | -0.109 | 0.681 | -0.426 (inactive) | 0.447 | 0.431 | 0.0245 | -0.109 | -0.874 | 0.743
O=C1c2ccccc2[C@@]2(Cc3ccccc3N(Cc3ccccc3)C2=O)[C@H](c2ccc(CO)cc2)N1Cc1ccccc1C(F)(F)F | -0.325 | 0.376 (inactive) | -0.666 (inactive) | -1.11 (inactive) | 2.03 | 0.127 (inactive) | -0.222 | -0.848 | 0.117 | -0.243 | 1.1 | 0.0463 | 0.847 | 0.0517 (inactive) | -0.665 | -0.866 | -1.09 | -0.71 | -1.38 | 0.581
O=C(NCc1ccccc1)[C@@H]1c2ccccc2C(=O)N(C2CCCCC2)[C@H]1c1ccc(CO)cc1 | 1.47 | -0.406 (inactive) | -0.577 (inactive) | 0.39 (inactive) | 2.53 | -0.175 (inactive) | -0.322 | 1.41 | 1.03 | -0.352 | 0.88 | -0.709 | 0.0028 | 0.365 (inactive) | 0.686 | 0.0662 | -0.241 | 0.707 | -0.327 | -0.224
COc1ccc([Si](C)(C)[C@@H]2[C@@H](CCO)O[C@]3(C(=O)N(Cc4ccccc4)c4ccc(N(C=O)c5ccccc5)cc43)[C@H]2C)cc1 | 1.28 | 0.697 (inactive) | 1.56 (inactive) | 7.37 (inactive) | 1.33 | 0.329 (inactive) | -0.0479 | 0.0182 | 0.718 | -0.189 | 0.622 | -0.185 | -0.025 | -1.1 (inactive) | 0.454 | -0.141 | 0.012 | -0.0895 | 0.169 | 0.328
CC1CC/C=C\[C@H]2OC34C=CCN(CCN5CCOCC5)C(=O)[C@H]3N(CCCCCO)C(=O)[C@@H]4C2C(=O)O1 (stereo not given in full) | -0.632 | -0.631 (inactive) | -0.726 (inactive) | -0.206 (inactive) | -1.13 | -0.497 (inactive) | -0.339 | -1.02 | -1.17 | -0.158 | -0.31 | -0.605 | -0.824 | -0.282 (inactive) | -0.352 | -0.444 | -0.559 | -0.507 | -0.0732 | 1.01
